The values that follow come from PubChem BioAssay (NCATS).

Results filed as inconclusive are left out. Active and inactive are the calls of the source. Calls come from the whole dose curve. Starred links: 1 amine or outer side, 2 acyl side, 3 side chain; linkers in the order of their positions; H or OH if unused. Positions of bridges follow the written chain, without caps; N, C: chain ends. Non-standard residues stand in square brackets, D forms with d. Residues, ends and D or L forms follow the SMILES beside them. Groups on a side chain read outwards from the residue. ξ: configuration not given here. *: point of attachment. X4 = O=C(C1CC2(c3ccc(O)cc3)c3ccccc3NC2N1[*:1])[*:2]; Phg(4-OMe) = COc1ccc([C@H](N)C(=O)O)cc1; d(aIle) = CC[C@H](C)[C@@H](N)C(=O)O; d(aThr) = C[C@@H](O)[C@@H](N)C(=O)O; NMeF = CN[C@@H](Cc1ccccc1)C(=O)O; ξW = NC(Cc1c[nH]c2ccccc12)C(=O)O; ξY = NC(Cc1ccc(O)cc1)C(=O)O; Isobutyryl = CC(C)C(=O)*; Hexanoyl = CCCCCC(=O)*

The nature of the assay: qHTS for inhibitors of Rabies Virus screened against the NCATS CANVASS Library (AID 1347402). Note: 0% is about no effect. Particulars: Rabies virus infection cell assay; series mostly up to 45.9 µM; activity change, negative = inhibition: at the top concentration. Background: qHTS replaces the single test concentration by a dilution series.
With `COc1cc(/C=C2/C(=O)N(c3ccc(O)cc3C(=O)O)[C@H](c3ccc(O)c(OC)c3)C2C(=O)Nc2ccc(O)cc2C(=O)O)ccc1O` (stereo partly specified), the “activity change, negative = inhibition” value was -23.1% (inactive).
On the same count and under the same terms, the value for `O=C1c2c(O)cc(O)cc2OC(c2ccc(O)cc2)C1O` (stereo unspecified) was -19% (inactive); that for `C/C1=C/[C@@H](C)[C@H](O)[C@@H](O)/C=C/CC/C=C/C(=O)O[C@@H]1[C@H](C)C(=O)/C=C/CC1CC(=O)NC(=O)C1` was 11.6% (inactive).
`C[C@@]12CCC[C@@](C)(C(=O)OP(=O)(O)OC[C@H]3O[C@@H](n4cnc5c(N)ncnc54)[C@H](O)[C@@H]3O)[C@H]1C[C@@H](O)[C@@]13C[C@@H](CC[C@@H]21)[C@](C)(O)C3`: the “activity change, negative = inhibition” value is -14.5% (inactive).
As to `C/C=C1/C2=CCCN3C(=O)O[C@H]([C@H]1O)[C@H]23`, the “activity change, negative = inhibition” value is -7.1% (inactive).
Regarding `C[C@@H]1C(=O)[C@]23CC[C@H]1C[C@]21O[C@H]2C(C)(C)C=CC(=O)[C@@]23COC1=O`, the “activity change, negative = inhibition” value was -23.8% (inactive).
`CC1(C)[C@H](Br)CC[C@]23C[C@]4(C)C(=O)CC12C[C@H]34`: the “activity change, negative = inhibition” value was -20.5% (inactive).
The same measure, in the same setting: under `C[C@@H]1O[C@@H](Oc2c(-c3ccc(O)cc3)oc3cc(O)cc(O)c3c2=O)[C@H](O)[C@H](O)[C@H]1O` stands -2.11% (inactive); under `CCCCCC(=O)N[C@@H](CC(C)C)C(=O)N[C@H](C=O)CCC(=O)O` (Hexanoyl-Leu-Glu-aldehyde), 5.6% (inactive); under `O=C1OC(CCO)c2cccc(O)c21` (stereo unspecified), 18.4% (inactive).
The same measure, in the same setting: the value for `O=C(O)[C@@]12COC3(O)C1CCN1CC[C@H]3[C@@H]1c1c2[nH]c2ccccc12` was -9.84% (inactive); that for `C[C@@]12CCC[C@@](C)(C(=O)O)[C@H]1CC[C@@]13C[C@@H](CC[C@H]12)[C@](C)(O)C3` was -1.37% (inactive).
On the same count and under the same terms, under `CC1C(=O)C23CCC1C[C@]21O[C@@H]2C(C)(C)C=CC(=O)[C@@]23COC1=O` (stereo partly specified) stands -6.78% (inactive); under `CN1CC[C@]23c4ccccc4N[C@H]1[C@]21CCN(C)[C@H]3Nc2ccccc21`, 8.97% (inactive).
With `C/C=C1/CC[C@@H]2c3[nH]c4ccccc4c3CCN2C1`, the “activity change, negative = inhibition” value is -12.7% (inactive).
The same measure, in the same setting: the value for `C[C@H]1C[C@@H]([C@@H]2CC[C@]34O[C@H](CC[C@@]35C[C@H](C)C(=O)O5)CN24)OC1=O` was 2.14% (inactive); that for `CC(O)/C=C/C1(O)C(C)(C)CC(O)CC1(C)O` (stereo unspecified) was -1.96% (inactive).
For the compound `C[C@@]1(CCC(=O)Nc2c(O)ccc(C(=O)O)c2O)C(=O)C=C[C@]23C[C@H]4C[C@H](O[C@@]4(C)C2)C31` (stereo partly specified), the “activity change, negative = inhibition” value was 6.93% (inactive).
Still for that read-out and setting: the value for `CC[C@H](C)[C@H]1NC(=O)[C@@H](NC(=O)C(C)C)[C@@H](C)OC(=O)[C@H](COC(=O)CNC(C)=O)NC(=O)[C@@H]([C@@H](C)O)NC(=O)[C@H](Cc2ccccc2)N(C)C(=O)[C@H](c2ccc(OC)cc2)NC1=O` (Isobutyryl-T[d(aIle)][Phg(4-OMe)][NMeF][d(aThr)]S([Gly-Ac]); ester 1-C) was -11.4% (inactive).
Consider `CC[C@@H](c1cc(OC)c(OC)cc1OC)[C@H](C)[C@@H](/C(C)=C/c1cc(OC)c(OC)cc1OC)c1cc(OC)c(OC)cc1OC`, for which the outcome was inactive.
Turning to `O=C1C[C@@H](c2ccc(O)c(-c3c(O)cc(O)c4c3O[C@H](c3ccc(O)cc3)CC4=O)c2)Oc2cc(O)cc(O)c21`, the “activity change, negative = inhibition” value is -7.3% [at 27.4 µM] (inactive).
In the case of `COc1c(O)cc2oc(-c3ccccc3)cc(=O)c2c1O`, the “activity change, negative = inhibition” value was -20.1% (inactive).
Turning to `C/C=C/[C@H]1[C@H]2C(=O)c3c(O)c(C)c(O)c(C)c3[C@]1(C(=O)O)C(=O)C=C2C`, the “activity change, negative = inhibition” value is -1.68% (inactive).
Still for that read-out and setting: under `C=C1C[C@@]23C=CC(=O)[C@@](C)(CCC(=O)Nc4c(OC5O[C@H](CO)[C@@H](O)[C@H](O)[C@H]5O)ccc(C(=O)O)c4O)C2C[C@@H]1CC3` (stereo partly specified) stands 7.66% (inactive); under `COc1ccc([C@@H]2c3cc4c(cc3C(=O)C(C)C2C)OCO4)cc1OC` (stereo partly specified), -12.4% (inactive).
For the compound `CC[C@H](C)[C@H](NC(=O)C(Cc1ccc(O)cc1)NC(=O)C(Cc1c[nH]c2ccccc12)NC(=O)[C@H](C)N)C(=O)N1C(C(=O)NC(Cc2ccc(O)cc2)C(=O)O)CC2(c3ccc(O)cc3)c3ccccc3NC12` (stereo partly specified) (H-A[ξW][ξY]I[X4][ξY]-OH), the “activity change, negative = inhibition” value is -8.41% (inactive).
For the compound `C=C[C@@]1(C)CC[C@@H]([C@H](C)C(=O)/C=C/C(C)(C)O)O1`, the “activity change, negative = inhibition” value was -16.7% (inactive).
Still for that read-out and setting: under `CC(CCC[C@]1(C)C(=O)C=C[C@@]23C[C@]4(C)O[C@@H](C[C@@H]4[C@H]2O)C31)C(=O)O` (stereo partly specified) stands -0.0817% (inactive); under `C=CC(CCCCC)C1C(=O)NC(=O)C1C(=O)C1C2C(C)CC(C(=O)O)CC2CC1(O)C(=O)/C=C/C` (stereo unspecified), -1.16% (inactive).
Same read-out and setting: the value for `CC1(C)CC[C@]2(CO)CC[C@]3(C)C(=CCC4[C@@]5(C)CC[C@H](O)C(C)(C)C5CC[C@]43C)C2C1` (stereo partly specified) was 0.666% (inactive).
The same measure, in the same setting: the value for `Oc1ccc(C2c3c(O)cc(O)cc3[C@@H]3C(c4ccc(O)cc4)c4c(O)cc(O)cc4[C@H]23)cc1` (stereo partly specified) was -26.7% (inactive).
